The panel holds about 83,000 compounds, 20% with a hit somewhere; the sample as a whole holds those more often.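 Single-concentration screen, 48 h exposure, 96-well plates. Endpoint: percent growth. Below 10 = active.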 A number with no mark means an inactive call. Active and inactive are the calls of the source.
Test system: MDA-MB-468 breast
Experiment: NCI-60 one-dose screen, 48 h (100 = growth as untreated, 0 = no growth, -100 = all killed)
Settings: 10 µM unless noted

SMILES	growth
O=C(CC(NC(=O)OCc1ccccc1)C(=O)OCc1ccccc1)OCc1ccccc1 (stereo not drawn)	112%
O=[N+]([O-])c1ccc2c(c1)S(=O)c1cc([N+](=O)[O-])ccc1N2	94.8%
COc1ccc(Nc2nn3c(-c4ccccc4)cc(-c4ccccc4)nc3c2C(N)=O)c(OC)c1	43.5%
Cc1ccc2ccccc2c1C[n+]1ccccc1	50.5%
O=C(NNc1nc2cc(F)c(F)cc2n2c(CN3CC4CNCC4C3)ccc12)c1cnccn1 (stereo not drawn)	-4.58% (active)
CC1(C)CC[C@]23CC[C@]4(C)[C@H](CC[C@@H]5[C@@]6(C)C/C(=C/c7ccncc7)C(=O)C(C)(C)[C@@H]6CC[C@]54C)[C@H]2[C@H]1OC3	91.1%
COc1ccc(C(=O)c2cc(OC)c(OC)c(OC)c2)cc1O	-14.4% (active)
CC(=O)O[C@H]1C(=O)[C@@]2(C)C([C@H](OC(=O)c3ccccc3)[C@]3(O)C[C@H](OC(=O)[C@H](O)[C@@H](NC(=O)c4ccccc4)c4ccccc4)C(C)=C1C3(C)C)[C@]1(OC(C)=O)CO[C@@H]1C[C@@H]2O (stereo partly drawn)	-11.7% (active)
